Assay results from article PMC7862700, “An all-to-all approach to the identification of sequence-specific readers for epigenetic DNA modifications on cytosine”.

How the values were obtained:
Assay in all cases: DAPPL (digital affinity profiling via proximity ligation, sequencing); 10 mM Tris-HCl pH 7.5, 50 mM NaCl, 1 mM DTT, 4% glycerol, room temperature, 30 min; GST-TFs on glutathione beads, 16-mer random dsDNA library, 0.1% formaldehyde crosslink after washing; high values mean tight binding
[1] = biological target: T1, FEV (Homo sapiens, UniProt Q99581 1-238); details: protein: recombinant; tags: N-terminal GST; dsDNA, one strand shown
T1 sequence: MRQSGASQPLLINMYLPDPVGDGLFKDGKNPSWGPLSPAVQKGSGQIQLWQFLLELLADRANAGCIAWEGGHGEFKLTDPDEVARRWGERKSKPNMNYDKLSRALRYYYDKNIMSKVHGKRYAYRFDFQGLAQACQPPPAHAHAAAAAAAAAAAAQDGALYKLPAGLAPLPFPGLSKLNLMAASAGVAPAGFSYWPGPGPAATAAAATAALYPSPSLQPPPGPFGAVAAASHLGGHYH
Procedure, shortened: (§1)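 Binding signal is each hexamer's read frequency for a factor divided by its frequency in the tag-only sample. The factors were GST-fused human transcription factors from yeast, captured on glutathione beads, DNA-barcoded and pooled with that sample. Pools were incubated with 200 nmole of a random double-stranded 16-mer DNA library in Tris/NaCl/DTT/glycerol buffer at room temperature for 30 min, then washed, crosslinked with 0.1% formaldehyde, proximity-ligated with BsaI/T4 ligase (1 h, 37 °C), PCR-amplified and sequenced on an Illumina NextSeq500.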

[2] = biological target: ETV5 (Homo sapiens, UniProt P41161 1-510); details: protein: recombinant; tags: N-terminal GST; dsDNA, one strand shown
Procedure, shortened: as §1

[3] = biological target: HSF1 (Homo sapiens, UniProt Q00613 1-529); details: protein: recombinant; tags: N-terminal GST; chain copies: 3; dsDNA, one strand shown
Procedure, shortened: as §1

[4] = biological target: T2, SPIC (Homo sapiens, UniProt Q8N5J4 1-248); details: protein: recombinant; tags: N-terminal GST; dsDNA, one strand shown
T2 sequence: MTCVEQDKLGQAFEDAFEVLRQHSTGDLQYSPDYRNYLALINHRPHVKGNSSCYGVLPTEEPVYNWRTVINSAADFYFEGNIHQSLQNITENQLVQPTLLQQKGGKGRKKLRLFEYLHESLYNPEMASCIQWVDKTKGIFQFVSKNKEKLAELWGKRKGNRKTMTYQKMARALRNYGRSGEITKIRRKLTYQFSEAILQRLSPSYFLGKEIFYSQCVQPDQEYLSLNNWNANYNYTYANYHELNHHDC
Procedure, shortened: as §1

[5] = biological target: ELF4 (Homo sapiens, UniProt Q99607 1-663); details: protein: recombinant; tags: N-terminal GST; dsDNA, one strand shown
Procedure, shortened: as §1

[6] = biological target: T3, ELK4 (Homo sapiens, UniProt P28324-2 1-405); details: protein: recombinant; tags: N-terminal GST; dsDNA, one strand shown
T3 sequence: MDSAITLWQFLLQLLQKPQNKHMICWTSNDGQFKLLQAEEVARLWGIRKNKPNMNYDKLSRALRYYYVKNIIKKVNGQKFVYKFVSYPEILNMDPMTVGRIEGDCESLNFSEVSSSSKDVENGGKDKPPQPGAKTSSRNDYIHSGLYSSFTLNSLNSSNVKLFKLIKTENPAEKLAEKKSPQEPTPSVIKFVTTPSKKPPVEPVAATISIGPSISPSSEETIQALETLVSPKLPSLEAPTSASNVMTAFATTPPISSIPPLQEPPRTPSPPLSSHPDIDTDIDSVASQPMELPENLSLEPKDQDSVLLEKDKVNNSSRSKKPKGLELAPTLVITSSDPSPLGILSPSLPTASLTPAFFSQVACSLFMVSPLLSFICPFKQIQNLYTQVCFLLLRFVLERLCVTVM
Procedure, shortened: as §1

[7] = biological target: T4, ETV2 (Homo sapiens, UniProt O00321 1-342); details: protein: recombinant; tags: N-terminal GST; dsDNA, one strand shown
T4 sequence: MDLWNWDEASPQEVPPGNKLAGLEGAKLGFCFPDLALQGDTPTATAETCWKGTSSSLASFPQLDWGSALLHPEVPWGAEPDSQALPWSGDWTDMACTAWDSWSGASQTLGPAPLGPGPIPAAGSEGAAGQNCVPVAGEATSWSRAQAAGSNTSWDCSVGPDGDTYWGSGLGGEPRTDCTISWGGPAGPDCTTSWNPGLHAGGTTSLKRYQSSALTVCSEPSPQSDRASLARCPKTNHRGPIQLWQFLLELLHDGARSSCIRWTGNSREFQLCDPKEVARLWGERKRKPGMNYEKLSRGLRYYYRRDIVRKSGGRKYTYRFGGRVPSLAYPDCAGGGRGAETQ
Procedure, shortened: as §1

[8] = biological target: ETV1 (Homo sapiens, UniProt P50549 1-477); details: protein: recombinant; tags: N-terminal GST; dsDNA, one strand shown
Procedure, shortened: as §1

[9] = biological target: T5, ERF (Homo sapiens, UniProt P50548 1-548); details: protein: recombinant; tags: N-terminal GST; dsDNA, one strand shown
T5 sequence: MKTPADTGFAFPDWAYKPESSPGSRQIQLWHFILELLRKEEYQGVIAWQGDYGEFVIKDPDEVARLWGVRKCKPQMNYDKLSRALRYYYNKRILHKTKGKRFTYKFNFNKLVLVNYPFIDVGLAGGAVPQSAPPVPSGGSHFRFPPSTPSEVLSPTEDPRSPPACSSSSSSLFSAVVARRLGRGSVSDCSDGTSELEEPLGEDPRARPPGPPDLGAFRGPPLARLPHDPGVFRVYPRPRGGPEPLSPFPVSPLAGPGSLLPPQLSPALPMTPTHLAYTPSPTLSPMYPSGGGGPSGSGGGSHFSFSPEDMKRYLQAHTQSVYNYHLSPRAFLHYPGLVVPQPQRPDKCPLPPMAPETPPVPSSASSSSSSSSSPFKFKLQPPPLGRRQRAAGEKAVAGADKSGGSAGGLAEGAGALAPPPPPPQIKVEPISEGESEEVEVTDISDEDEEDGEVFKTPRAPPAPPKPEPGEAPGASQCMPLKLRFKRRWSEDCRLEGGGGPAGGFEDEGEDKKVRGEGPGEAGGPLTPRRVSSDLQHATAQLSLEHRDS
Procedure, shortened: as §1

[10] = biological target: T6, ETV3L (Homo sapiens, UniProt Q6ZN32 1-361); details: protein: recombinant; tags: N-terminal GST; dsDNA, one strand shown
T6 sequence: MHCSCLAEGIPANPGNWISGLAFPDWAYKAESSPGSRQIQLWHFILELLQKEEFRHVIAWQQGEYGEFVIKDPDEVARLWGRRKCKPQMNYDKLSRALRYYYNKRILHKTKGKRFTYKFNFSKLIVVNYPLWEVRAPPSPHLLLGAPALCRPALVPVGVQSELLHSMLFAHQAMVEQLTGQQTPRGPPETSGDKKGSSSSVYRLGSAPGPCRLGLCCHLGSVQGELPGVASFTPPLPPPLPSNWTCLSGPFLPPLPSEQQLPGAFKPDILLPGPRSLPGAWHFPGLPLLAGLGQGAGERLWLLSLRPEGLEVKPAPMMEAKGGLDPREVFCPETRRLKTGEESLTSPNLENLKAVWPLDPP
Procedure, shortened: as §1

[11] = biological target: T7, ETS2 (Homo sapiens, UniProt P15036 1-469); details: protein: recombinant; tags: N-terminal GST; dsDNA, one strand shown
T7 sequence: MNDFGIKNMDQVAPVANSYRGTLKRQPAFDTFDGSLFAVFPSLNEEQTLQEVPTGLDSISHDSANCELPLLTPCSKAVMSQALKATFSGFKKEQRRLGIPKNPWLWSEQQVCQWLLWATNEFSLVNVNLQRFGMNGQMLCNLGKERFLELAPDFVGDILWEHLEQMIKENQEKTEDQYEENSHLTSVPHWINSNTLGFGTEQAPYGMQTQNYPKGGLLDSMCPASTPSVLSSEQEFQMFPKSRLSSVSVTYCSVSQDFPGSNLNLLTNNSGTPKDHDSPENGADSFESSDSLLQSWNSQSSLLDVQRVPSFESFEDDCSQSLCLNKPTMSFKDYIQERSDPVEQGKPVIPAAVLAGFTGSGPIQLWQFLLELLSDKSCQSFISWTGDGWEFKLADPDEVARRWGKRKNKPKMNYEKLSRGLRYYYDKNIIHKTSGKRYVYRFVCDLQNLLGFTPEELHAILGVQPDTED
Procedure, shortened: as §1

[12] = biological target: T8, SPDEF (Homo sapiens, UniProt O95238 1-335); details: protein: recombinant; tags: N-terminal GST; dsDNA, one strand shown
T8 sequence: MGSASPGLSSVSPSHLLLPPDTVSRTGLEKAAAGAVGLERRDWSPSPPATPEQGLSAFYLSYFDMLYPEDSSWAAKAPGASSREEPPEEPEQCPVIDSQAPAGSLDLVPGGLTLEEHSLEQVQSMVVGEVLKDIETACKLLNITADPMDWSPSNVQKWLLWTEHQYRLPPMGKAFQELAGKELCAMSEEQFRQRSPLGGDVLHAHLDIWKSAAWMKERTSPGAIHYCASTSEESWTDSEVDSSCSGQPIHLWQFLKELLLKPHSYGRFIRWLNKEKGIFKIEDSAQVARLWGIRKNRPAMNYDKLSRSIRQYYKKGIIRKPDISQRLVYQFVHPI
Procedure, shortened: as §1

[13] = biological target: T9, ETV7 (Homo sapiens, UniProt Q9Y603 1-341); details: protein: recombinant; tags: N-terminal GST; dsDNA, one strand shown
T9 sequence: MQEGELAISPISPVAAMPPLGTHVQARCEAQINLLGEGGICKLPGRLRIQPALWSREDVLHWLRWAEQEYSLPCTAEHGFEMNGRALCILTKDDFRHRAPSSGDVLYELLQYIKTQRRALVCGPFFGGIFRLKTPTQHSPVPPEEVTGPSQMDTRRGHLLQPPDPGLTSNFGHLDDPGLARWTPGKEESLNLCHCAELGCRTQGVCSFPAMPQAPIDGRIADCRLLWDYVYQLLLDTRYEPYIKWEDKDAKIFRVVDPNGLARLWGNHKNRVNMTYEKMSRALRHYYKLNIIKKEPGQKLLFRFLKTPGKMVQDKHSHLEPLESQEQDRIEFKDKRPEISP
Procedure, shortened: as §1

[14] = biological target: T10, ELF5 (Homo sapiens, UniProt Q9UKW6-2 1-255); details: protein: recombinant; tags: N-terminal GST; dsDNA, one strand shown
T10 sequence: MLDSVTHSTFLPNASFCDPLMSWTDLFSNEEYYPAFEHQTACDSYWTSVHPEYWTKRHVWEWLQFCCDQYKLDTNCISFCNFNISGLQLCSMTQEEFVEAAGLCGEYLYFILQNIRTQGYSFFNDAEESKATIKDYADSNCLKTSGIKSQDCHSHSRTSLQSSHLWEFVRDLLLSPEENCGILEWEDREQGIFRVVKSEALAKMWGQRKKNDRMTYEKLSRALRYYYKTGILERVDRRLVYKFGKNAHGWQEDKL
Procedure, shortened: as §1

[15] = biological target: T11, ETV3 (Homo sapiens, UniProt P41162-2 1-143); details: protein: recombinant; tags: N-terminal GST; dsDNA, one strand shown
T11 sequence: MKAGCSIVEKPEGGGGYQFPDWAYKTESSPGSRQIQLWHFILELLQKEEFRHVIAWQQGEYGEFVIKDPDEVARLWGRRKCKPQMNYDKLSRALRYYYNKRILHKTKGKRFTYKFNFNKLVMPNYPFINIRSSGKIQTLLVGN
Procedure, shortened: as §1

[16] = biological target: ETV6 (Homo sapiens, UniProt P41212 1-452); details: protein: recombinant; tags: N-terminal GST; dsDNA, one strand shown
Procedure, shortened: as §1

[17] = biological target: CRX (Homo sapiens, UniProt O43186 1-299); details: protein: recombinant; tags: N-terminal GST; dsDNA, one strand shown
Procedure, shortened: as §1

ETV6, sequence (P41212 whole entry): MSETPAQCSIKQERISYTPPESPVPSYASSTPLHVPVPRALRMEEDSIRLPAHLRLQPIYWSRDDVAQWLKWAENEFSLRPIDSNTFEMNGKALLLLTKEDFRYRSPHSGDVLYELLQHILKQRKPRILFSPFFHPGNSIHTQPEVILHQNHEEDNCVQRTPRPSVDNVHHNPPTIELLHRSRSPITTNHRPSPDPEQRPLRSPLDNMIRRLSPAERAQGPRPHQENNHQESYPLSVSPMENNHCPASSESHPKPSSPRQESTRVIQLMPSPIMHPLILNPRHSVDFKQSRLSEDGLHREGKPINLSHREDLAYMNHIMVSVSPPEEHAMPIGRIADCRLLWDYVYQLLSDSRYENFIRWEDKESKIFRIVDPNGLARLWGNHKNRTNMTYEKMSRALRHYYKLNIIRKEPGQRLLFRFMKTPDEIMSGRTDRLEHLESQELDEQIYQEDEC
HSF1, sequence (Q00613 whole entry): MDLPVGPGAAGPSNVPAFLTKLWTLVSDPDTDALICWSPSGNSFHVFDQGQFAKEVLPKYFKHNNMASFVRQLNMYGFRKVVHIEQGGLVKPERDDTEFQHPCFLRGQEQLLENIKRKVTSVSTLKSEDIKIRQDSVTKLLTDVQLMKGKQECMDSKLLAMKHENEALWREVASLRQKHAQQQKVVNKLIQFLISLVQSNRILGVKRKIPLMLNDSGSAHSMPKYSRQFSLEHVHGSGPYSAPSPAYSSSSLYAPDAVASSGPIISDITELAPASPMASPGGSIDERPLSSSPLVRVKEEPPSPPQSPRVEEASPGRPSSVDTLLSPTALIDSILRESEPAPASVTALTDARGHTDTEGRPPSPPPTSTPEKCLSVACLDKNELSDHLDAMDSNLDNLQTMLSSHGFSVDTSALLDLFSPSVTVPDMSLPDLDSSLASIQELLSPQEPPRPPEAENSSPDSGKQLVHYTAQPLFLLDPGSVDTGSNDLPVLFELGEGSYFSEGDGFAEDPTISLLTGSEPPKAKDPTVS
ETV5, sequence (P41161 whole entry): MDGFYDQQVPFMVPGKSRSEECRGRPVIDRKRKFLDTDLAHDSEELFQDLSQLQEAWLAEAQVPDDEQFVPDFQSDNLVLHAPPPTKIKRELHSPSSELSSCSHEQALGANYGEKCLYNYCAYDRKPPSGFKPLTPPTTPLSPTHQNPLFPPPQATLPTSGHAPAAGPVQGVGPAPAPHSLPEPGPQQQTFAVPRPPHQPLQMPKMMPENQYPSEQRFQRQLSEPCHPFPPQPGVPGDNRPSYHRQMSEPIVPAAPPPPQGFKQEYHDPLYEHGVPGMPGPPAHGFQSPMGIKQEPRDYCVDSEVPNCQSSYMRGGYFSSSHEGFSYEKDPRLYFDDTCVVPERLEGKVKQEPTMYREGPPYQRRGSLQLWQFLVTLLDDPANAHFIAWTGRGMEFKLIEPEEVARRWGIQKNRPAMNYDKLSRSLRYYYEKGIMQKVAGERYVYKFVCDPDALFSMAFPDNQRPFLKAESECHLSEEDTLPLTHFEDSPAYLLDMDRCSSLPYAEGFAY
ELF4, sequence (Q99607 whole entry): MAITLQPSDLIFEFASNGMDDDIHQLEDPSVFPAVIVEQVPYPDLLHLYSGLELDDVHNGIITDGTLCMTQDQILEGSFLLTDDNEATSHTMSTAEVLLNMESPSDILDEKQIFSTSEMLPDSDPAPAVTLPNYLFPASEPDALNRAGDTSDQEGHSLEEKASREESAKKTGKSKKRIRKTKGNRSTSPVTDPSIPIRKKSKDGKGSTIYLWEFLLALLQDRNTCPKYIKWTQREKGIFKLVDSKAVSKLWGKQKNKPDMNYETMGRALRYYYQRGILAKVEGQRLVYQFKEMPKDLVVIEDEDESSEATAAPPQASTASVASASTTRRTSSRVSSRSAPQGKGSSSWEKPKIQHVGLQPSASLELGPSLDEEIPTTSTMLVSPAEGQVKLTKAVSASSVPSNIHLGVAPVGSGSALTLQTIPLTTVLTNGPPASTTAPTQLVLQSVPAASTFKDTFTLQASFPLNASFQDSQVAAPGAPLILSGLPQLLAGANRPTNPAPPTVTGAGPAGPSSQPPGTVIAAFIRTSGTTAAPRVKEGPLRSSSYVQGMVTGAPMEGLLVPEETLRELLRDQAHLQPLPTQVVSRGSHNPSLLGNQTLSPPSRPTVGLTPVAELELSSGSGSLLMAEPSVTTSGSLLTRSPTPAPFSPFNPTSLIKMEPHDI
ETV1, sequence (P50549 whole entry): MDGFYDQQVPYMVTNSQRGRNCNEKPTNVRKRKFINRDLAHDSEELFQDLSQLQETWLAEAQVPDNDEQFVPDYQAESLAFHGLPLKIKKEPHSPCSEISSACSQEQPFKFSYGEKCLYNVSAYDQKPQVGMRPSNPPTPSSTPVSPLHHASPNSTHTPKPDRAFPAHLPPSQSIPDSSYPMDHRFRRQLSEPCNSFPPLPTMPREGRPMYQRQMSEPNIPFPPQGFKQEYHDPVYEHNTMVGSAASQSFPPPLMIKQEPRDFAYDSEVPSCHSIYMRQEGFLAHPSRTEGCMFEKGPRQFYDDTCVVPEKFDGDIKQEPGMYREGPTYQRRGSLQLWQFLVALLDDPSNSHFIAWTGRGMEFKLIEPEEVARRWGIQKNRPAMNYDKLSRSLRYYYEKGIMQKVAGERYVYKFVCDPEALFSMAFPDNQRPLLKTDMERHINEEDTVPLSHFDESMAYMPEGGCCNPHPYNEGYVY
CRX, sequence (O43186 whole entry): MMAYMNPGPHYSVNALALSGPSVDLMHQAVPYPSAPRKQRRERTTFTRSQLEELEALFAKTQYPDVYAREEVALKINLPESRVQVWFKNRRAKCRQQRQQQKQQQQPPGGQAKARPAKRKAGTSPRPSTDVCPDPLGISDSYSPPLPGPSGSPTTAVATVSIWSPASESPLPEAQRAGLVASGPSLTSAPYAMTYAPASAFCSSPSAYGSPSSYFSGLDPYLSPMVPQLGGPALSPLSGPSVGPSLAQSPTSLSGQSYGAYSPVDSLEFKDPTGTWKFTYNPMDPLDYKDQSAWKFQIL

| Sequence | binding signal [1] | binding signal [2] | binding signal [3] | binding signal [4] | binding signal [5] | binding signal [6] | binding signal [7] | binding signal [8] | binding signal [9] | binding signal [10] | binding signal [11] | binding signal [12] | binding signal [13] | binding signal [14] | binding signal [15] | binding signal [16] | binding signal [17] |
| --- | --- | --- | --- | --- | --- | --- | --- | --- | --- | --- | --- | --- | --- | --- | --- | --- | --- |
| CACTCG | 1.22 fold enrichment (6-mer frequency, TF over GST control) | 1.13 fold enrichment (6-mer frequency, TF over GST control) | 1.16 fold enrichment (6-mer frequency, TF over GST control) | 1.08 fold enrichment (6-mer frequency, TF over GST control) | 1.2 fold enrichment (6-mer frequency, TF over GST control) | 1.24 fold enrichment (6-mer frequency, TF over GST control) | 1.2 fold enrichment (6-mer frequency, TF over GST control) | 1.09 fold enrichment (6-mer frequency, TF over GST control) | 1.1 fold enrichment (6-mer frequency, TF over GST control) | 1.11 fold enrichment (6-mer frequency, TF over GST control) | 1.22 fold enrichment (6-mer frequency, TF over GST control) | 1.04 fold enrichment (6-mer frequency, TF over GST control) | 1.13 fold enrichment (6-mer frequency, TF over GST control) | 1.05 fold enrichment (6-mer frequency, TF over GST control) | 1.09 fold enrichment (6-mer frequency, TF over GST control) | 1.1 fold enrichment (6-mer frequency, TF over GST control) | – |
| GATGAA | 1.13 fold enrichment (6-mer frequency, TF over GST control) | 1.13 fold enrichment (6-mer frequency, TF over GST control) | 1.21 fold enrichment (6-mer frequency, TF over GST control) | 1.11 fold enrichment (6-mer frequency, TF over GST control) | 1.2 fold enrichment (6-mer frequency, TF over GST control) | 1.21 fold enrichment (6-mer frequency, TF over GST control) | 1.13 fold enrichment (6-mer frequency, TF over GST control) | 1.27 fold enrichment (6-mer frequency, TF over GST control) | 1.17 fold enrichment (6-mer frequency, TF over GST control) | 1.25 fold enrichment (6-mer frequency, TF over GST control) | 1.19 fold enrichment (6-mer frequency, TF over GST control) | 1.15 fold enrichment (6-mer frequency, TF over GST control) | 1.24 fold enrichment (6-mer frequency, TF over GST control) | 1.17 fold enrichment (6-mer frequency, TF over GST control) | 1.11 fold enrichment (6-mer frequency, TF over GST control) | 1.18 fold enrichment (6-mer frequency, TF over GST control) | 1.22 fold enrichment (6-mer frequency, TF over GST control) |
